{"source": "PubChem BioAssay (Tox21)", "note": "Several values for one entry are separate records, joined by “and”; a condition that tells them apart may be missing. Identical values can stand only once. Inconclusive results are not listed. A call without a number means that no potency is given here. Some compounds were tested as several samples or in several runs, with calls that do not always agree. Activity calls are given as the source filed them. The call rests on the fitted dose curve; in most records, active means well fitted cell-killing curve with a large enough effect in the repeat runs; inconclusive means weak or mixed curves; inactive means flat fitted curve, though single readings scatter. Potency means the concentration at half of the fitted maximal effect."}
{"assay": "qHTS RealTime-Glo MT Cell Viability Assay in HepG2 cells - 32 hour (AID 1224877); further: nearly all actives have a fitted effect of over 55% in size", "details": "RealTime-Glo luminescence; series mostly up to 76.8 µM", "excerpt": "U.S. Tox21 Program National Center for Advancing Translational Sciences [NCATS] NIH Chemical Genomics Center [NCGC] U.S. Environmental Protection Agency [EPA] National Institutes of Environmental Health Sciences [NIEHS] National Toxicology Program [NTP] U.S. Food and Drug Administration [FDA] Tox21 Assay Overview: Measure of cell viability is critical in the cell-base assay. Analysis of cell viability is necessary for the characterization of cell responses to cytotoxic drugs and environmental stress. A RealTime-Glo MT Cell Viability Assay to monitor cell viability in real time of continues cell culture during 40 hours of compound treatment was used to screen Tox21 10K library compounds in HepG2 cells. The RealTime-Glo MT Cell Viability Assay is a nonlytic, homogeneous, bioluminescent method to measure cell viability in real time using a simple, plate-based method. The assay involves adding NanoLuc luciferase and a cell-permeant prosubstrate to cells in culture. Viable cells reduce the proprietary prosubstrate to generate a substrate for NanoLuc luciferase. This substrate diffuses from cells into the surrounding culture medium, where it is rapidly used by the NanoLuc Enzyme to produce a luminescent signal. The signal correlates with the number of viable cells, making the assay well suited for cytotoxicity studies.\nTox21 Assay Protocol Summary: The mixture of HepG2 cell suspension and reagents were dispensed at 600cells/6 ul/well in 1536-well tissue culture treated black solid bottom plates using a Multidrop dispenser. After the assay plates were incubated at a 37 C/5% CO2 incubator for 5 hours, 23 nL of compounds dissolved in DMSO, positive and negative controls was transferred to the assay plate by a pintool work station. The plates were incubated at 37 C for 40 hours. The luminescence intensity were measured at 0h, 8h, 16h, 24h, 32h and 40h time points using ViewLux plate reader during compound treatment."}
{"smiles": "CC(C)(c1ccccc1)c1ccc(Nc2ccc(C(C)(C)c3ccccc3)cc2)cc1", "Potency": "inactive"}
{"smiles": "CC(=O)O[C@]1(C(C)=O)CC[C@H]2[C@@H]3C[C@H](C)C4=CC(=O)CC[C@]4(C)[C@H]3CC[C@@]21C", "Potency": "inactive"}
{"smiles": "CC(=O)CC(C)=O", "Potency": "inactive"}
{"smiles": "CCN(CC)C(=O)Nc1ccc(OCC(O)CNC(C)(C)C)c(C(C)=O)c1", "note": "(stereo not given)", "Potency": "inactive"}
{"smiles": "O=Cc1ccc(Cl)cc1", "Potency": "inactive"}
{"smiles": "O=C(O)c1cn(-c2ccc(F)cc2)c2cc(N3CCNCC3)c(F)cc2c1=O", "Potency": "inactive"}
{"smiles": "Cc1cccc2n[nH]nc12", "Potency": "inactive"}
{"smiles": "CCc1cc(C(C)(C)C)c(O)c(C(C)(C)C)c1", "Potency": "inactive"}
{"smiles": "CC(=O)Nc1ccc(C(=O)CCl)cc1", "Potency": "inactive and 21.9 µM (active)"}
{"smiles": "NNCCc1ccccc1", "Potency": "inactive"}
{"smiles": "Nc1cc(S(=O)(=O)O)cc2cc(S(=O)(=O)O)cc(O)c12", "Potency": "inactive"}
{"smiles": "CCCCCC(=O)O[C@]1(C(C)=O)CC[C@H]2[C@@H]3CCC4=CC(=O)CC[C@]4(C)[C@H]3CC[C@@]21C", "Potency": "inactive"}
{"smiles": "O=C1Nc2ccccc2C1(c1ccc(O)cc1)c1ccc(O)cc1", "Potency": "inactive"}
{"smiles": "OCCN1CCNCC1", "Potency": "inactive"}
{"smiles": "Clc1ccc2c(c1)C(N1CCNCC1)=Nc1ccccc1O2", "Potency": "54.9 µM (active)"}
{"smiles": "O=C(Oc1ccccc1)c1ccccc1O", "Potency": "inactive"}
{"smiles": "NC12CC3CC(CC(C3)C1)C2", "Potency": "inactive"}
{"smiles": "CCC(=O)/C=C/C1C(C)=CCCC1(C)C", "note": "(stereo not given)", "Potency": "inactive"}
{"smiles": "C1COC(NC(C2CC2)C2CC2)=N1", "Potency": "inactive"}
{"smiles": "C=C(C)C(=O)O", "Potency": "inactive"}
{"smiles": "CC(C)(C)c1cc(C(C)(C)C)c(O)c(C(C)(C)C)c1", "Potency": "inactive"}
{"smiles": "O=C(O)Cn1cnnn1", "Potency": "inactive"}
{"smiles": "CC(C)(C)c1ccccc1", "Potency": "inactive"}
{"smiles": "Nc1cc(Cl)c(-c2cc(Cl)c(N)cc2Cl)cc1Cl", "Potency": "inactive"}
{"smiles": "CC[C@]1(O)C[C@@H]2CN(CCc3c([nH]c4ccccc34)[C@@](C(=O)OC)(c3cc4c(cc3OC)N(C)[C@H]3[C@@](O)(C(=O)OC)[C@H](OC(C)=O)[C@]5(CC)C=CCN6CC[C@]43[C@@H]65)C2)C1", "Potency": "inactive"}
{"smiles": "O=C(O)c1cc(Cl)cc(Cl)c1", "Potency": "inactive"}
{"smiles": "COC(=O)/C=C/c1ccccc1", "Potency": "inactive"}
{"smiles": "CC[C@@H](N)CO", "Potency": "inactive"}
{"smiles": "CCOc1ccc2c(c1)C(C)=CC(C)(C)N2", "Potency": "inactive"}
{"smiles": "CC(C)(O)CCC(C)(C)O", "Potency": "inactive"}
{"smiles": "Oc1c(Cl)cc(Cl)cc1Sc1cc(Cl)cc(Cl)c1O", "Potency": "inactive"}
{"smiles": "CCCCCCCCCCCCCCCCCl", "activity change, negative = cytotoxic": "6.67% [at 15.8 µM] (inactive)"}
{"smiles": "CC(N)=O", "Potency": "inactive"}
{"smiles": "OCCOCCN1CCN(C(c2ccccc2)c2ccc(Cl)cc2)CC1", "note": "(stereo not given)", "Potency": "48.3 µM (active) and inactive"}
{"smiles": "NCCCCCC(=O)O", "Potency": "inactive"}
{"smiles": "O=C(Cl)c1cccc(C(=O)Cl)c1", "Potency": "inactive"}
{"smiles": "COc1nc(C)nc(Cl)c1NC1=NCCN1", "Potency": "inactive"}
{"smiles": "CCCCN(CCO)CCCC", "Potency": "inactive"}
{"smiles": "CCCCC/C=C/CC1CC(=O)OC1=O", "note": "(stereo not given)", "Potency": "inactive"}
{"smiles": "CCCOC(=O)c1cc(O)c(O)c(O)c1", "Potency": "inactive"}
